Reference: PubChem BioAssay (NCI)
Compounds without any hit were thinned out: in the full panel of roughly 83,000, 20% have a hit.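 Results are percent growth after 48 hours of single-concentration exposure. 100 means growth as in untreated cells, lower positive values show inhibition; negative values down to -100 show cell death.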 A number with no mark means an inactive call. Active and inactive are the calls of the source. Rule for the calls: active = growth percent below 10; inactive = the rest.

What was measured:
Assay in all cases: NCI-60 one-dose screen, 48 h (100 = growth as untreated, 0 = no growth, -100 = all killed)
Settings in all cases: 10 µM unless noted
HCT-15 colon = system: HCT-15 colon
HT29 colon = system: HT29 colon
SNB-75 CNS = system: SNB-75 CNS
SNB-19 CNS = system: SNB-19 CNS
U251 CNS = system: U251 CNS
PC-3 prostate = system: PC-3 prostate
UACC-62 melanoma = system: UACC-62 melanoma
SK-MEL-28 melanoma = system: SK-MEL-28 melanoma
SK-MEL-2 melanoma = system: SK-MEL-2 melanoma
EKVX NSCLC = system: EKVX NSCLC
SN12C renal = system: SN12C renal
UO-31 renal = system: UO-31 renal
TK-10 renal = system: TK-10 renal
ACHN renal = system: ACHN renal
CAKI-1 renal = system: CAKI-1 renal
CCRF-CEM leukemia = system: CCRF-CEM leukemia
MOLT-4 leukemia = system: MOLT-4 leukemia
LOX IMVI melanoma = system: LOX IMVI melanoma
A498 renal = system: A498 renal

| Structure (SMILES) | growth (HCT-15 colon) | growth (HT29 colon) | growth (SNB-75 CNS) | growth (SNB-19 CNS) | growth (U251 CNS) | growth (PC-3 prostate) | growth (UACC-62 melanoma) | growth (SK-MEL-28 melanoma) | growth (SK-MEL-2 melanoma) | growth (EKVX NSCLC) | growth (SN12C renal) | growth (UO-31 renal) | growth (TK-10 renal) | growth (ACHN renal) | growth (CAKI-1 renal) | growth (CCRF-CEM leukemia) | growth (MOLT-4 leukemia) | growth (LOX IMVI melanoma) | growth (A498 renal) |
| --- | --- | --- | --- | --- | --- | --- | --- | --- | --- | --- | --- | --- | --- | --- | --- | --- | --- | --- | --- |
| Cc1ncc(C(=O)Nc2ccc(CN3CCN(C)CC3)c(C(F)(F)F)c2)cc1C#Cc1cnc2cccnn12 | 4.12% (active) | 0.719% (active) | -71.7% (active) | 7.27% (active) | 7.52% (active) | 5.7% (active) | -16.9% (active) | -14.4% (active) | -55.4% (active) | -3.95% (active) | 0.116% (active) | 1.45% (active) | -3.71% (active) | -1.57% (active) | -16.7% (active) | 5.77% (active) | -0.188% (active) |  |  |
| Cc1ccc(NC(=O)C2CCC(CN3CCN(C)CC3)CC2)cc1Nc1nccc(-c2cccnc2)n1 (stereo not given) | 95.2% | 100% | 77.6% | 100% | 95% | 103% | 103% | 99.7% |  | 97.6% | 91.9% | 83.3% | 121% | 94.9% | 95.5% | 109% | 89.8% | 90.8% | 89.6% |
| CCCOc1ccc2nc(NC(=O)OC)[nH]c2c1 | 12.4% | 0.423% (active) | 46.1% | 34% | 12.7% | 19.7% | 22.3% | 66.5% |  | 57.1% | 23.2% | 37.5% | 35.7% | 31.5% | 51.7% | 7.62% (active) | 17.7% | 24.4% | 9.31% (active) |
| Cc1cc(N[C@@H]2CCC[C@H](Nc3ccnc4cc(Cl)ccc34)C2)nc(N2CCCCCC2)n1 | -73.2% (active) | -59.9% (active) | -83.7% (active) | -22.2% (active) | -92.6% (active) | -67.7% (active) | -90.2% (active) | -80.3% (active) |  | 7.62% (active) | -74.8% (active) | -95.6% (active) | -67.7% (active) | -85.5% (active) |  | -23.1% (active) | -18.5% (active) | -86.3% (active) | -87.6% (active) |
